Source: ChEMBL document CHEMBL3433997, “St. Jude Leishmania screening dataset” (2016)

Biological target: Glucose transporter (Leishmania mexicana) (UniProt O61059)
Test: ST_JUDE_LEISH: Cytotoxicity at 2uM final concentration against transgenic Leishmania Mexicana promastigotes LmGT2 that are glucose transport deficient and complemented with the L. Mexicana glucose transporter 2. Activity is measured by DNA content using SYBR green in vitro
Format: functional

Row | Compound | inhibition
1 | Clc1ccc(C=NN=c2cc[nH]c3ccccc23)cc1 | 6.25%
2 | Cc1ccc(-c2ccc3c(c2)C=C(C(=O)NCC2CCN(CC4CCN(C(=O)/C=C/c5ccc(Cl)c(Cl)c5)CC4)CC2)CCC3)cc1 | -0.85%
3 | CCN(CC)c1nc(N)c2c(N)nc3c(c2c1C#N)C(=O)CN3Cc1ccccc1 | 6.97%
4 | Cc1nc(NC(=N)N)nc2cc3c(cc12)CCC3 | 0.48%
5 | Cc1c(F)cc(C(=O)NC2CC2)cc1-c1ccc2c(cnn2S(=O)(=O)c2ccc(F)c(F)c2)c1 | 5.54%
6 | Cc1ccccc1C1CCN(C2CCC(NC(=O)/C=C/c3cccc(Cl)c3F)CC2)CC1 (stereo not given) | 1.85%
7 | CC1(C)NC(N)=NC(=N)N1OCCCCOc1ccccc1 | -0.45%
8 | COc1ccc(NC(=O)c2ccc(-c3ccc(-c4cccnc4)cc3)c(C)c2)cc1OCCN(C)C | 0.84%
9 | CC(C)c1ccc(-c2nc3cc(Cl)cnc3[nH]2)cc1 | 4.06%
10 | CC1CC(C)CN(CC(O)CNC(=O)Nc2ccc(Br)cc2)C1 (stereo not given) | 3.33%
11 | COc1ccc2[nH]c(C)cc(=NN=Cc3cccc(F)c3)c2c1 | 2.61%
12 | CC(Cc1ccc(NC(=O)c2ccc(CC(C)NCc3ccc(Cl)cc3)cc2)cc1)NCCc1cccc(Cl)c1 (stereo not given) | 1.33%
13 | CCC(Nc1noc(-c2c(-c3ccccc3)noc2C)n1)c1ccccc1 (stereo not given) | 1.54%
14 | CN1CCN(c2cc3c(Nc4ccc5c(cnn5Cc5ccccc5)c4)ncnc3cn2)CC1 | 2.17%
15 | NC1=NC2(CCCCC2)N(OCCCCCCN2C(=O)c3ccccc3C2=O)C(N)=N1 | 11.2%
16 | N=C(N)Nc1nc(CCCCCCCCc2csc(NC(=N)N)n2)cs1 | 1.03%
17 | CN1CCN(c2ccc(Nc3ncc(Cl)c(Nc4cccnc4C(N)=O)n3)cc2)CC1 | 66.8%
18 | COc1cc2nc(N3CCC(CNC(=O)c4ccc(-c5ccc(C#N)cc5)cc4)CC3)nc(N)c2cc1OC | 1.74%
19 | COc1ccc(N2CCN(CCCCNC(=O)c3ccc(NC(=O)c4ccc(Cl)cc4)cc3)CC2)c(C)c1 | 9.07%
20 | Cc1ccc(CNC(=O)[C@H](Cc2ccccc2)Nc2cc(C)nc(NCCc3ccc(F)cc3)n2)cc1 | 10.6%

Row | Compound | inhibition
21 | CS(=O)(=O)N(c1ccc(F)cc1)c1cc(C(=O)N[C@@H](Cc2ccccc2)[C@H](O)CNCc2cccc(C(F)(F)F)c2)cc(N2CCCC2=O)c1 | -1.53%
22 | COc1cc(Nc2ccnc3cc(-c4ccccn4)ccc23)cc(OC)c1OC | 5.6%
23 | CN(CCCCNC(=O)/C=C/c1ccccc1)C1CC2(CCN(C(=O)OC(C)(C)C)CC2)c2ccccc21 (stereo not given) | 1.67%
24 | N#Cc1cccc(NC(=O)Nc2cccc(OC3CCN(Cc4ccccc4)CC3)c2)c1 | -0.29%
25 | NC(=O)c1c(Cl)nc2ccccc2c1Cl | 4.04%
26 | COc1ccc2ccccc2c1CCCCN1CCN(CC(c2ccc(F)cc2)N2CCN(C(C)C)CC2)CC1 (stereo not given) | 12.3%
27 | Cc1cc(C)cc(NC(=S)NCCCCN2CCN(c3cccc(Cl)c3)CC2)c1 | -4.65%
28 | COc1cc(-n2c(CN3CCCC3)nc3cc(-c4ccc(Cl)cc4)sc3c2=O)ccc1OCCN1CCCC1 | 0.37%
29 | CN1CCN(CC(=O)Nc2cccc(-c3ccc(-c4nc5cc(C(F)(F)F)ccc5[nH]4)cc3)c2)CC1 | 1.35%
30 | c1ccc2[nH]c(-c3ccc(-c4ccc(CN5CCN(CCN6CCOCC6)CC5)cc4)s3)nc2c1 | 7.67%
31 | CCOC(=O)c1c(C)n(-c2ccc(Cl)cc2)c2ccc(OC(=O)C=Cc3ccccc3)cc12 | 5.18%
32 | Cc1cccc2nc(-c3cccc(-c4ccc(NC(=O)NC5CC5c5ccccc5)cc4)c3)[nH]c12 (stereo not given) | 5.64%
33 | COC(=O)c1cc(OC)c(OC)cc1NC(=O)NC12CC3CC(CC(C3)C1)C2 | 1.18%
34 | CS(=O)(=O)N(CC(O)Cn1c2ccc(Cl)cc2c2cc(Cl)ccc21)c1ccccc1 (stereo not given) | 2.64%
35 | CC(C)(C)OC(=O)NCc1ccc(Nc2nnc(-c3cccc(C(=O)NCc4cc(C(F)(F)F)cc(C(F)(F)F)c4)c3)o2)cc1 | 5.41%
36 | CCc1cc(Br)c2c(c1)C(NCCCNc1cc(=O)c3ccccc3[nH]1)CCN2 (stereo not given) | 5.63%
37 | Fc1ccc2[nH]c(-c3ccc(-c4ccc(CNCCc5ccncc5)cc4)s3)nc2c1 | 7.86%
38 | Cc1cc(N/N=C/c2ccccc2[N+](=O)[O-])c2cc(C(F)(F)F)ccc2n1 | 1.45%
39 | CNC(=O)c1cc(F)c(F)cc1Nc1nc(Nc2cccc(CS(C)(=O)=O)c2)ncc1Cl | 2.49%
40 | CCCCNC(=O)[C@@H]1CCCN1C(=O)c1ccc(O)c(-c2ccc(Cl)c(Cl)c2)c1 | -3.49%
